Measurements as given in the supplement of paper PMC6555819.

Tests used:
Test in all cases: PBM binding z-score (relative to random genomic background probes); higher = stronger binding; sequences stand for … in GC…GCGATTGACAGCGTAGAATGAAGG
[1] = test system: RARb homodimer (NR concentration 270 nM)
In short: (§1)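 For binding z-scores, the reference was random background probes on custom Agilent 4×180K protein-binding microarrays. These arrays were incubated 1 h with ligand-free nuclear receptor dimers in PBS pH 7.4, 2% milk, 0.02% Triton X-100, 1 mM DTT, 0.2 mg/mL BSA and 0.4 mg/ml salmon testes DNA. Fluorescence was scanned after antibody detection of each partner (one per run) and regression-normalized.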

[2] = test system: RARg:RXRa (NR concentration 270 nM, RXRa partner concentration 90 nM)
In short: as §1

[3] = test system: RARg homodimer (NR concentration 270 nM)
In short: as §1

[4] = test system: RXRa DBDmut IVT, anti-RXR (DBD mutation: RXRa K156A/R161A, NR concentration 90 nM)
In short: as §1

[5] = test system: RXRa homodimer (NR concentration 180 nM)
In short: as §1

[6] = test system: THRa:RXRa (NR concentration 90 nM, RXRa partner concentration 90 nM)
In short: as §1

[7] = test system: THRa homodimer (NR concentration 90 nM)
In short: as §1

[8] = test system: VDR homodimer (NR concentration 270 nM)
In short: as §1

Sequence | PBM binding z-score [1] | PBM binding z-score [2] | PBM binding z-score [3] | PBM binding z-score [4] | PBM binding z-score [5] | PBM binding z-score [6] | PBM binding z-score [7] | PBM binding z-score [8]
ATCTCTAGCTAACAAGTTCAGTGAAAGAGAGGAC | 1.31 | 0.734 | 0.987 | 0.511 | 0.529 | 1 | 0.651 | 2.47
AGTCATAGTTCATCTAGGTAACGTAAGATATGCT | 2.23 | 3.01 | 3.33 | 2.6 | 2.02 | 2.21 | 0.0435 | 2.02
GGAACGAGGGAATTCGAGTTGATAGCATGGCGAT | -0.928 | -0.376 | -0.201 | -0.589 | -0.105 | 0.1 | -1.07 | -0.525
TAGCCTAGGTCAGATCGGTCCAGTATACGCTATA | 1.89 | 2.06 | 3.2 | -0.21 | 1.2 | 2.97 | 0.0173 | 0.23
GCTATTAGTAGAAAGGGCAACCGAATGATTCTCG | 1.83 | 0.904 | 1.32 | 0.538 | 0.634 | 0.234 | -0.401 | -0.301
TTGCCTAGGTCAGATCGGGCCAGTATACGCTATA | 2.16 | 2.77 | 3.6 | 0.0965 | 1.51 | 3.9 | -0.108 | -0.389
GCTTGTAGATCAACGTTAAGAAAGACTAAGCTAA | -0.408 | -0.256 | -0.209 | 0.0501 | -0.405 | -0.214 | -0.701 | -0.764
CAGCCTAGGTCAGGGCCAGTATTGGAGGAACGTT | 2.67 | 2.91 | 3.91 | -0.14 | 1.62 | 2 | 0.259 | -0.444
AGTCTAAGTTCAGGACGAGGTAACGTAAAGCACG | 1.85 | 3.11 | 2.65 | 3.28 | 1.57 | 3.56 | 1.99 | 2.62
CCTACTTGGCCACGAAAGGTCATTGATTCAGTGA | 4.61 | 4.77 | 4.41 | 1.36 | 5.16 | 3.44 | 1.3 | 2.78
CGTCAAAGTTCAAGGTGACGTAACAGAAAGCAGC | 4.19 | 5.57 | 6.39 | 4.67 | 4.63 | 3.25 | 1.36 | 3.17
CCTAGTTGGTCAATGTCACACACGCTATAGGTAC | 1.52 | 1.07 | 1.59 | 1.04 | 0.701 | 0.639 | 0.635 | 0.802
AATACAGGGTCATCATAGGCCAGAGTACGCACAG | 3.57 | 5.66 | 5.42 | 3.54 | 6.89 | 4.39 | 1.78 | 3.46
AGCGAAAGGTCGTGAGGTGAGTATACAGAAAGGC | 3.19 | 4.63 | 3.87 | 0.985 | 5.33 | 3.46 | 1.27 | 0.74
GGAACGAGGGCAAAGTTGAAAGCATCTGTCGACG | 1.51 | 2.59 | 1.86 | 2.79 | 2.88 | 1.59 | -0.341 | 0.999
GCTATCAGGCCATTTGGGTCACTCAATGACGGGC | 2.39 | 1.19 | 1.66 | 0.754 | 0.858 | 2.55 | 1.57 | 0.781
CAAACTAGGTCACCGGAAGGTCAAATTCCGCATG | 5.55 | 8.17 | 7.31 | 2.13 | 6.55 | 4.58 | 3.11 | 2.93
CCTCGGAGGAAAGAAGGTCAGAGCTGTCCGCTTT | 2.71 | 1.88 | 1.67 | 0.0436 | 1.44 | 1.93 | -0.547 | 0.00914
TAGACTAGGTCATTGGGCCAGTATAGTACGCATC | 2.75 | 3.47 | 4.19 | 0.824 | 2.44 | 2.45 | 0.646 | 1.26
CGTCCACGGTCAAGGTCAGTGAAAGAGACTCGAA | 3.86 | 3.41 | 5.01 | 0.716 | 2.45 | 3.05 | 1.64 | 0.791
ACTGGTTGGTCAGCTGAGGTCACACACAATTCGG | 4.63 | 4.08 | 4.57 | 1.23 | 4.2 | 5.13 | 5.73 | 4.2
AGAATGAGGTTATACGTAGATCTGGGAAGAAAGT | 0.334 | 1.39 | 0.958 | 1.1 | 1.94 | 2.03 | 0.225 | 0.724
CAAACTAGCTCACAGAGGTCAAAGTCCGTGCGTA | 4.34 | 5.3 | 4.81 | 1.5 | 6.31 | 3.53 | 1.27 | 3.71
ATCTCTAGGTAGAGTTCAGTGAAAGATCGATAGA | 1.89 | 1.61 | 1.55 | 2.18 | 1.3 | 0.946 | -0.259 | 3.41
TGTCAAAGTTCAGAGGTAACGTAAGTATCCACAC | 3.02 | 4.64 | 4.84 | 3.01 | 4.22 | 2.53 | 0.262 | 2.11
CGTCAAAGCTCAAGGTAACGTAACAGAAAGCAGC | -0.207 | 0.00785 | 0.083 | -0.317 | 0.0693 | 1.29 | 0.693 | -0.4
GCTAGTTGGTCAGTTAAAGGTCACACACCGGTCG | 5.09 | 5.56 | 4.82 | 0.773 | 5.12 | 3.53 | 2.36 | 2.33
CAAACTAGGTCAATGTCAAAGTCGGTTTGTGCCA | 3.06 | 3.43 | 4.16 | 1.94 | 2.36 | 2.56 | 0.861 | 1.28
